In PubChem BioAssay AID1508625 (Wald Lab, School of Medicine, Case Western Reserve …, 2021):

Test: enhancers of NK cell killing of ovarian tumor cells, primary screen, imaging, OVCAR3, primary NK cells, calcein-AM imaging (AID 1508625);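 further: compound given to NK cells 16 h before adding targets at 1.5 to 1 ratio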
Details: OVCAR3 lysis by primary NK cells, at 5 µM; z-score: measured here: robust Z-score, single-point normalisation

SMILES: Cc1cc(C)c2oc(-c3ccc(C)c(N=Cc4cccc([N+](=O)[O-])c4O)c3)nc2c1
- corrected activity, negative = more killing: -14.1%
- z-score: -2.97

SMILES: COc1ccc(C(=O)N2N=C(C(C)C)CC2(O)C(F)(F)F)cc1OC (stereo unspecified)
- corrected activity, negative = more killing: -4.89%
- z-score: -1.46

SMILES: Cc1nn(C(=O)c2cccnc2)c(C)c1Sc1ccc(Cl)cc1
- corrected activity, negative = more killing: -1.68%
- z-score: -0.87

SMILES: Cc1noc(C)c1S(=O)(=O)Nc1ccc(C(=O)Nc2cccc(Cl)c2)cc1
- corrected activity, negative = more killing: -7.43%
- z-score: -1.82

SMILES: c1cncc(CNC23CC4CC(CC(C4)C2)C3)c1
- corrected activity, negative = more killing: -3.27%
- z-score: -1.04

SMILES: COc1ccc(Cc2nc3c4c5c(sc4ncn3n2)C(C)(C)NC(C)(C)C5)cc1OC
- corrected activity, negative = more killing: -2.36%
- z-score: -1.03

SMILES: Cc1ccc(NC(=O)CSc2ccc(Nc3ccc(C)cc3)nn2)cc1
- corrected activity, negative = more killing: -2.33%
- z-score: -0.695

SMILES: COCCNCC(O)Cn1c2ccccc2c2ccccc21 (stereo unspecified)
- corrected activity, negative = more killing: 2.4%
- z-score: 0.916

SMILES: COc1ccc(NC(=O)CN(C)S(=O)(=O)c2cccs2)cc1OC
- corrected activity, negative = more killing: -4.46%
- z-score: -1.26

SMILES: CCCCNCCCOc1cccc(Br)c1
- corrected activity, negative = more killing: -0.452%
- z-score: -0.168

SMILES: O=C(Oc1ccccc1C(=S)N1CCOCC1)c1ccc([N+](=O)[O-])cc1
- corrected activity, negative = more killing: 4.47%
- z-score: 1.39

SMILES: O=C(C=Cc1ccc([N+](=O)[O-])cc1)NC(=S)NN1CCOCC1
- corrected activity, negative = more killing: -5.28%
- z-score: -1.68

SMILES: Cc1cc2nc3sc(=Cc4ccc(Cl)cc4Cl)c(=O)n3c2cc1C
- corrected activity, negative = more killing: -1.46%
- z-score: -0.755

SMILES: CC(=O)SCCC(=O)N1C(C)CCCC1C(=O)O (stereo unspecified)
- corrected activity, negative = more killing: -3.02%
- z-score: -1.19

SMILES: N#Cc1c2c(c(-n3ccnc3)n3c1nc1ccccc13)CCC2
- corrected activity, negative = more killing: -2.49%
- z-score: -0.772

SMILES: CSC1CCCCC1(O)CSc1nc2ccccc2o1 (stereo unspecified)
- corrected activity, negative = more killing: -4.44%
- z-score: -1.67

SMILES: Cc1cccc(C(=O)N2N=C(C(F)(F)F)CC2(O)C(C)(C)C)c1 (stereo unspecified)
- corrected activity, negative = more killing: -2.49%
- z-score: -0.95

SMILES: COc1cccc(CCNc2ccc(N3C(=O)C4CCC(C)CC4C3=O)cc2[N+](=O)[O-])c1 (stereo unspecified)
- corrected activity, negative = more killing: -3.2%
- z-score: -1.17

SMILES: Cc1sc2nc(SCC(=O)Nc3ccc(N(C)C)cc3)[nH]c(=O)c2c1C
- corrected activity, negative = more killing: -4.5%
- z-score: -2.5

SMILES: CN1C(=O)c2ccccc2Sc2ccc(C(=O)O)cc21
- corrected activity, negative = more killing: -8.06%
- z-score: -2.17

SMILES: CC(C)(C)c1ccc(C(=O)Nc2ccc(Cl)c(NC(=O)c3ccccc3)c2)cc1
- corrected activity, negative = more killing: -4.21%
- z-score: -1.49

SMILES: COc1ccc(C(=O)N2CCN(CC=Cc3ccccc3)CC2)cc1
- corrected activity, negative = more killing: -1.03%
- z-score: -0.422

SMILES: CN1C(=O)c2ccccc2C(C(=O)NCCCN2CCCCCC2)C1c1cccs1 (stereo unspecified)
- corrected activity, negative = more killing: -5.67%
- z-score: -1.41

SMILES: CCOc1ccc(OCC(=O)NC(C)C)cc1
- corrected activity, negative = more killing: -5.07%
- z-score: -2.82

SMILES: Cc1ccccc1CSC1=NCCN1C(=O)c1ccc(OC(C)C)cc1
- corrected activity, negative = more killing: -4.64%
- z-score: -1.14

SMILES: c1nc(N2CCCCCC2)c2[nH]cnc2n1
- corrected activity, negative = more killing: -0.464%
- z-score: -0.115

SMILES: CC(=O)c1ccc(NC(=O)c2ccc(N)cc2)cc1
- corrected activity, negative = more killing: -8.59%
- z-score: -1.81

SMILES: COc1ccc(C2=NN(c3nc(-c4ccc(OC)c(F)c4)cs3)C(c3ccco3)C2)cc1 (stereo unspecified)
- corrected activity, negative = more killing: -2.68%
- z-score: -1.01
